# From PMC8384837, “Expanding the binding specificity for RNA recognition by a PUF domain”
# What was measured:
# Assay in all cases: yeast three-hybrid, YBZ-1, SC-Leu-His + 0.5 mM 3-AT, 4 days
# Conditions in all cases: tags: N-Gal4 AD-HA kept; label: inside an RPR1-promoter hybrid RNA with tandem MS2 sites; ssRNA
# [1] = molecular target: PUM1 PUF domain R3-YRD (Homo sapiens, UniProt Q14671 828-1176, C935Y;Q939D)
# Outline: (§1)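 Pumilio-1 PUF domain libraries, randomized (NNK) at the three base-contacting residues of each repeat, were co-expressed with matching RNA elements from a centromeric plasmid in strain YBZ-1 (LexA–MS2 coat fusion, HIS3 reporter). Transformants were plated on SC-Leu (input) and SC-Leu-His + 0.5 mM 3-AT (selection) for four days, and repeat regions were PCR-amplified and Illumina-sequenced. The interaction score is the log2 change in variant frequency from input to selection, with pseudocount 1 where absent.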
# [2] = molecular target: PUM1 PUF domain R3-GRR (Homo sapiens, UniProt Q14671 828-1176, C935G;Q939R)
# PUM1 PUF domain R3-GRR, sequence (Q14671 828-1176 C935G/Q939R): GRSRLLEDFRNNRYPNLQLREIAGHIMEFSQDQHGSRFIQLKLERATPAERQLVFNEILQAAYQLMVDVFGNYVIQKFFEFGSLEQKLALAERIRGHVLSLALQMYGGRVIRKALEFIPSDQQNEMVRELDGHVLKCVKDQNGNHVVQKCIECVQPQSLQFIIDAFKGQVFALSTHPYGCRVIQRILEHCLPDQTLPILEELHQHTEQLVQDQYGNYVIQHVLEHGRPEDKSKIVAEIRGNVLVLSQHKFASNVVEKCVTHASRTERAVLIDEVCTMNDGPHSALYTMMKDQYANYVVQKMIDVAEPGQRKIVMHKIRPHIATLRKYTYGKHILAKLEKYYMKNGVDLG
# Outline: as §1
# [3] = molecular target: PUM1 PUF domain R3-RSS (Homo sapiens, UniProt Q14671 828-1176, C935R;R936S;Q939S)
# Outline: as §1
# [4] = molecular target: PUM1 PUF domain R8-TFR (Homo sapiens, UniProt Q14671 828-1176, N1122T;Y1123F;Q1126R)
# PUM1 PUF domain R8-TFR, sequence (Q14671 828-1176 N1122T/Y1123F/Q1126R): as the sequence (Q14671 828-1176 C935G/Q939R) above, with G108C, R112Q, N295T, Y296F, Q299R counted along it
# Outline: as §1
# [5] = molecular target: PUM1 PUF domain R8-RYE (Homo sapiens, UniProt Q14671 828-1176, N1122R;Q1126E)
# Outline: as §1
# [6] = molecular target: PUM1 PUF domain R8-HFV (Homo sapiens, UniProt Q14671 828-1176, N1122H;Y1123F;Q1126V)
# Outline: as §1
# [7] = molecular target: PUM1 PUF domain R1-QFR (Homo sapiens, UniProt Q14671 828-1176, S863Q;R864F;Q867R)
# PUM1 PUF domain R1-QFR, sequence (Q14671 828-1176 S863Q/R864F/Q867R): as the sequence (Q14671 828-1176 C935G/Q939R) above, with S36Q, R37F, Q40R, G108C, R112Q counted along it
# Outline: as §1
# [8] = molecular target: PUM1 PUF domain R1-KRK (Homo sapiens, UniProt Q14671 828-1176, S863K;Q867K)
# PUM1 PUF domain R1-KRK, sequence (Q14671 828-1176 S863K/Q867K): as the sequence (Q14671 828-1176 C935G/Q939R) above, with S36K, Q40K, G108C, R112Q counted along it
# Outline: as §1
# [9] = molecular target: PUM1 PUF domain R1-KGV (Homo sapiens, UniProt Q14671 828-1176, S863K;R864G;Q867V)
# Outline: as §1
# [10] = molecular target: PUM1 PUF domain R5-QPI (Homo sapiens, UniProt Q14671 828-1176, C1007Q;R1008P;Q1011I)
# PUM1 PUF domain R5-QPI, sequence (Q14671 828-1176 C1007Q/R1008P/Q1011I): as the sequence (Q14671 828-1176 C935G/Q939R) above, with G108C, R112Q, C180Q, R181P, Q184I counted along it
# Outline: as §1
# [11] = molecular target: PUM1 PUF domain R5-RTR (Homo sapiens, UniProt Q14671 828-1176, C1007R;R1008T;Q1011R)
# Outline: as §1
# [12] = molecular target: PUM1 PUF domain R4-RGG (Homo sapiens, UniProt Q14671 828-1176, N971R;H972G;Q975G)
# PUM1 PUF domain R4-RGG, sequence (Q14671 828-1176 N971R/H972G/Q975G): as the sequence (Q14671 828-1176 C935G/Q939R) above, with G108C, R112Q, N144R, H145G, Q148G counted along it
# Outline: as §1
# [13] = molecular target: PUM1 PUF domain R4-EWH (Homo sapiens, UniProt Q14671 828-1176, N971E;H972W;Q975H)
# PUM1 PUF domain R4-EWH, sequence (Q14671 828-1176 N971E/H972W/Q975H): as the sequence (Q14671 828-1176 C935G/Q939R) above, with G108C, R112Q, N144E, H145W, Q148H counted along it
# Outline: as §1
# [14] = molecular target: PUM1 PUF domain R7-RSQ (Homo sapiens, UniProt Q14671 828-1176, S1079R;N1080S;E1083Q)
# PUM1 PUF domain R7-RSQ, sequence (Q14671 828-1176 S1079R/N1080S/E1083Q): as the sequence (Q14671 828-1176 C935G/Q939R) above, with G108C, R112Q, S252R, N253S, E256Q counted along it
# Outline: as §1
# [15] = molecular target: PUM1 PUF domain R7-ATR (Homo sapiens, UniProt Q14671 828-1176, S1079A;N1080T;E1083R)
# Outline: as §1
# PUM1 PUF domain R3-YRD, sequence (Q14671 828-1176 C935Y/Q939D): as the sequence (Q14671 828-1176 C935G/Q939R) above, with G108Y, R112D counted along it
sequence,measurement,setting,value
GGCUAGAACUAGUGGAUCCCCCGGCGCCCGGCGGCUCGAGCCCGGGUAAGUGUAAGUAGUCUGCAUGCCGCCGGGCGCCAUGCCUGCAGGUCGACUCUAGAAAACAUG,binding signal,[1],3.85 log2 enrichment (interaction score)
same,binding signal,[2],0.8 log2 enrichment (interaction score)
same,binding signal,[3],0.48 log2 enrichment (interaction score)
GGCUAGAACUAGUGGAUCCCCCGGCGCCCGGCGGCUCGAGCCCGGGUAAGCGUAAAUAGUCUGCAUGCCGCCGGGCGCCAUGCCUGCAGGUCGACUCUAGAAAACAUG,binding signal,[4],4.89 log2 enrichment (interaction score)
same,binding signal,[5],3.48 log2 enrichment (interaction score)
same,binding signal,[6],3.91 log2 enrichment (interaction score)
GGCUAGAACUAGUGGAUCCCCCGGCGCCCGGCGGCUCGAGCCCGGGUAAGGGUAAAUAGUCUGCAUGCCGCCGGGCGCCAUGCCUGCAGGUCGACUCUAGAAAACAUG,binding signal,[4],2.97 log2 enrichment (interaction score)
GGCUAGAACUAGUGGAUCCCCCGGCGCCCGGCGGCUCGAGCCCGGGUAAGUGUAAAUCGUCUGCAUGCCGCCGGGCGCCAUGCCUGCAGGUCGACUCUAGAAAACAUG,binding signal,[7],7.18 log2 enrichment (interaction score)
same,binding signal,[8],4.04 log2 enrichment (interaction score)
same,binding signal,[9],4.16 log2 enrichment (interaction score)
GGCUAGAACUAGUGGAUCCCCCGGCGCCCGGCGGCUCGAGCCCGGGUAAGUGUUAAUAGUCUGCAUGCCGCCGGGCGCCAUGCCUGCAGGUCGACUCUAGAAAACAUG,binding signal,[10],3.43 log2 enrichment (interaction score)
same,binding signal,[11],2.56 log2 enrichment (interaction score)
GGCUAGAACUAGUGGAUCCCCCGGCGCCCGGCGGCUCGAGCCCGGGUAAGUGUAAUUAGUCUGCAUGCCGCCGGGCGCCAUGCCUGCAGGUCGACUCUAGAAAACAUG,binding signal,[2],2.87 log2 enrichment (interaction score)
same,binding signal,[3],3.63 log2 enrichment (interaction score)
GGCUAGAACUAGUGGAUCCCCCGGCGCCCGGCGGCUCGAGCCCGGGUAAGUGUAAAUAGUCUGCAUGCCGCCGGGCGCCAUGCCUGCAGGUCGACUCUAGAAAACAUG,binding signal,[12],2.44 log2 enrichment (interaction score)
same,binding signal,[6],2.65 log2 enrichment (interaction score)
GGCUAGAACUAGUGGAUCCCCCGGCGCCCGGCGGCUCGAGCCCGGGUAAGUGUACAUAGUCUGCAUGCCGCCGGGCGCCAUGCCUGCAGGUCGACUCUAGAAAACAUG,binding signal,[12],1.13 log2 enrichment (interaction score)
same,binding signal,[13],2.99 log2 enrichment (interaction score)
GGCUAGAACUAGUGGAUCCCCCGGCGCCCGGCGGCUCGAGCCCGGGUAAGUCUAAAUAGUCUGCAUGCCGCCGGGCGCCAUGCCUGCAGGUCGACUCUAGAAAACAUG,binding signal,[14],2.88 log2 enrichment (interaction score)
GGCUAGAACUAGUGGAUCCCCCGGCGCCCGGCGGCUCGAGCCCGGGUAAGUGUCAAUAGUCUGCAUGCCGCCGGGCGCCAUGCCUGCAGGUCGACUCUAGAAAACAUG,binding signal,[11],3.19 log2 enrichment (interaction score)
GGCUAGAACUAGUGGAUCCCCCGGCGCCCGGCGGCUCGAGCCCGGGUAAGUGUAAAUUGUCUGCAUGCCGCCGGGCGCCAUGCCUGCAGGUCGACUCUAGAAAACAUG,binding signal,[9],3.66 log2 enrichment (interaction score)
GGCUAGAACUAGUGGAUCCCCCGGCGCCCGGCGGCUCGAGCCCGGGUAAGUUUAAAUAGUCUGCAUGCCGCCGGGCGCCAUGCCUGCAGGUCGACUCUAGAAAACAUG,binding signal,[15],3.43 log2 enrichment (interaction score)
